# Screening data deposited in PubChem by Johns Hopkins Ion Channel Center.
# This is a sample that favours compounds with a hit; in the whole collection about 1.6% have one here.
# KCNQ2 block – rat KCNQ2 potassium channel inhibitors, primary screen, cell-based, CHO-K1, FluxOR thallium flux, B-score; 1.1% of 310,000 active; B-score at 10 µM; Potassium voltage-gated channel subfamily KQT member 2 (Rattus norvegicus), O88943; 20 min; hits give low values; AID 2156, 2009;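 active = fluorescence ratio B-score at most minus 3 library SDs, with starting brightness B-score within 2 library SDs, cut at about -5.5 in these data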
# Target sequence (O88943 whole entry, looked up): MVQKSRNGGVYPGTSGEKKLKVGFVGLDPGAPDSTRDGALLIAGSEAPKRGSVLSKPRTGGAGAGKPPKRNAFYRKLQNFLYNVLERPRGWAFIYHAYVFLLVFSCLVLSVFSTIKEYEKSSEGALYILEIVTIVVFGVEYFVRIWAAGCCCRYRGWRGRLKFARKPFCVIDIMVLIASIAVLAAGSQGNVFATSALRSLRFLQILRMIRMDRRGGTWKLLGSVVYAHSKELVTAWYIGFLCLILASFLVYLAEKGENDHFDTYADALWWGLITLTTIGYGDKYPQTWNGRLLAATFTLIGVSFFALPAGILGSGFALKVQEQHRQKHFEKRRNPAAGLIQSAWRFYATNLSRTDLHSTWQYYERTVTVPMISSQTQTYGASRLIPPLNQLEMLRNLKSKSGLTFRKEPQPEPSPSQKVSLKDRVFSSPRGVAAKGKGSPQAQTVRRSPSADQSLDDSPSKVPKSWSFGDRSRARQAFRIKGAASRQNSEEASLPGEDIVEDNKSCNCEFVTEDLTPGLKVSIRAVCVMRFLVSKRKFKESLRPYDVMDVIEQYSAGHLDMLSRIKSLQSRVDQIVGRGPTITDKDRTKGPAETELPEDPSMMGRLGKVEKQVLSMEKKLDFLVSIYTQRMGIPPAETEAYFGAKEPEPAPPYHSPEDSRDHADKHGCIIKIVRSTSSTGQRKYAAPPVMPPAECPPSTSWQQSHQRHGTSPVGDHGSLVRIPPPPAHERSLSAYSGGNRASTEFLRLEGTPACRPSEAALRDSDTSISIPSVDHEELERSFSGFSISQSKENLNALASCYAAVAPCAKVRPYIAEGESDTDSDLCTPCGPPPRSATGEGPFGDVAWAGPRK
# KCNQ2 pot – potentiators of rat KCNQ2 potassium channel | AID 2239, 2010 | CHO-K1 KCNQ2, FluxOR thallium flux fluorescence; hits give high values | B-score at 10 µM | 0.54% of 310,000 active | Potassium voltage-gated channel subfamily KQT member 2 (Rattus norvegicus), O88943;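 active = fluorescence ratio B-score at least 3 SD of library B-scores, with initial fluorescence B-score within 3 of them, cut at about 5.3 in these data; same plate scores as AID 2156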;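 also: B-score of peak minus minimum over baseline fluorescence ratio after K+ and Tl+ stimulus; positive B-score means potentiation of KCNQ2 with more thallium influx and brighter signal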
# Kir21 conf inh – mouse Kir2.1 channel blockers, retest, confirmation, cell-based, FluxOR thallium flux, duplicate; Tl flux remaining, % of negative control (hits give low values), % at 10 µM; 41% of 2,300 active; Kir2.1-expressing cells, FluxOR thallium flux fluorescence; hits give low values; shares compounds with KCNQ2 pot;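 active = Primary-screen hit whose thallium flux fell at least 3 control SD below untreated wells in both duplicates, with normal baseline fluorescence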;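 also: 0% = blank wells without stimulus and 100% = stimulated no-compound controls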
# HEK293 ctr – alters thallium flux in parental HEK293 cells, Kir2.1 counter-screen. AID 2105. FluxOR signal as % of negative control (100 = no effect), % at 10 µM. 19% of 2,300 active. shares compounds with KCNQ2 pot. FluxOR thallium flux fluorescence; 0% = unstimulated blank wells;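 active = dye signal at least 3 control SD above or below untreated wells in both duplicates, raw fluorescence within 3, either direction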;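 also: percent is based on the flux ratio of peak minus minimum fluorescence over baseline F0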
# CHO-K1 ctr – nonspecific thallium flux increase in parental CHO-K1, confirmation, counter-screen for KCNQ2 potentiator project, cell-based, FluxOR thallium flux, duplicate. AID 2282, 2010. activity increase over 3SD of controls, % at 10 µM. parental CHO-K1 cells, FluxOR thallium flux fluorescence; zero = vehicle mean+3SD, 100% = vehicle-minus-blank window. 43% of 1,200 active. shares compounds with KCNQ2 pot;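 active = signal rise of at least 3 SD above the untreated control mean, in both duplicate wells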;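 also: counter screen of KCNQ2 potentiator hits so any rise reflects channel-independent effects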
# KCNQ1 sel pot – human KCNQ1 channel potentiation off-target, confirmation, selectivity assay for KCNQ2 potentiator project, cell-based, CHO, FluxOR thallium flux; shares compounds with KCNQ2 pot; CHO KCNQ1 stable, FluxOR thallium flux fluorescence; beyond 3SD, as % of vehicle-control signal; activation over 3SD threshold, % at 10 µM; 28% of 1,200 active; AID 2283, 2010;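 active = fluorescence ratio rise of at least 3 SD of vehicle wells above their mean, in both replicate wells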;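 also: 0% = vehicle mean plus 3 SD and 100% = vehicle minus unstimulated blank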
# KCNQ2 pot confirm – rat KCNQ2 channel potentiators, confirmation, cell-based, CHO, FluxOR thallium flux, duplicate | shares compounds with KCNQ2 pot | CHO-KCNQ2 cells, FluxOR thallium flux fluorescence | potentiation, less the hit threshold, % at 10 µM | 68% of 1,200 active;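 active = fluorescence ratio rising 3 SD or more over the vehicle control mean in both replicates, plus primary screen hit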;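 also: peak minus minimum thallium fluorescence divided by baseline after K/Tl stimulus; 0% = vehicle mean plus 3 SD and 100% = vehicle minus unstimulated blank difference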
# Kir21 spec – mouse Kir2.1 channel activation off-target, confirmation, selectivity assay for KCNQ2 potentiator project, cell-based, HEK293, FluxOR thallium flux; HEK293 Kir2.1, FluxOR thallium flux fluorescence; activity over 3SD threshold, % at 10 µM; 2% of 1,200 active; shares compounds with KCNQ2 pot;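 active = fluorescence ratio rise of at least 3 SD above the vehicle-control mean, seen in both replicates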;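 also: 0% = vehicle mean plus 3 SD and 100% = vehicle minus no-stimulus blank window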
# KCNQ2 W236L pot – potentiators of retigabine-insensitive KCNQ2 W236L, mechanism study for KCNQ2 potentiator project, cell-based, rat KCNQ2 W236L, CHO, automated patch clamp; shares compounds with KCNQ2 pot; automated patch clamp current; current increase over 3SD of negative controls (%), hits give high values, % at 25 µM; 10% of 940 active; AID 2558, 2010;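 active = current increase at least 3 SD of the untreated controls above them in both duplicate recordings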
# * = called active by the depositor; i = inactive; x = no result shown.
SMILES,KCNQ2 block,KCNQ2 pot,Kir21 conf inh,HEK293 ctr,others
Cc1cc2c(cc1S(=O)(=O)C(C)CC(=O)NCc1ccco1)OCC(=O)N2 (stereo not drawn),i,x,x,x,
COC(=O)C1CCN(C(=O)/C=C/c2ccc3c(c2)OCO3)CC1,i,x,x,x,
Cc1ccc(C)c(OCCCNCc2ccccc2)c1,i,x,24%*,i,
c1ccc(CCN=C2CCCc3c2[nH]c2ccccc32)cc1,i,x,20%*,70%*,
Cc1cc(C)cc(OCC(=O)Nc2ccc3c4c(cccc24)CC3)c1,i,0.25,x,x,
CCc1ccc(NC(=O)CS(=O)CC(=O)Nc2ccc(-n3cnnn3)c(C)c2)cc1 (stereo not drawn),i,0.02,x,x,
COc1cc(CNCc2ccccc2)cc(Cl)c1OC,i,0.24,x,x,
Cc1ccn2c(=O)c(NC(=O)c3ccc(Br)o3)c(C)nc2c1,i,x,x,x,
Fc1ccc(CNC2CCN(Cc3ccccc3)CC2)cc1,i,x,x,x,
O=C(NNC(=S)Nc1ccc(F)cc1)C1CC1c1ccc(Cl)cc1 (stereo not drawn),i,1.7,x,x,
CCc1ccc(NC(=S)N2CCCC(C(F)(F)F)C2)cc1 (stereo not drawn),i,0.66,x,x,
CC1=CN2C(=NC(=O)CC2(C)C(=O)N(CC(=O)NC2CCCC2)Cc2ccc(Cl)cc2)C=C1 (stereo not drawn),i,0.04,x,x,
COc1cccc(NC(=O)CN2C(=O)COc3ccc(S(=O)(=O)N4CCOCC4)cc32)c1,i,x,x,x,
Oc1c(Br)cc(Br)cc1CNc1cccc2cccnc12,i,8.8*,i,i,CHO-K1 ctr=2.2*;KCNQ1 sel pot=-26;KCNQ2 pot confirm=-20;Kir21 spec=-26
CCCCCCN1CC(C(=O)OCC)C(=O)C1=O (stereo not drawn),i,0.25,x,x,
O=C1NC(=O)C(c2cccs2)(c2cccs2)N1,i,x,x,x,
O=C(NNC(=O)C1CC2CCC1C2)c1sc2ccccc2c1Cl (stereo not drawn),i,x,x,x,
CC(C)C[C@@H](CN=[N+]=[N-])N1CCN(C)CCC1=O,i,0.06,x,x,
COc1cc(OC)c(C(=O)OCC(=O)Nc2ccccc2Cl)cc1OC,i,x,x,x,
COc1ccc(NC(=O)CN2C(=O)NC3(CCCC3)C2=O)cc1OC,i,0.7,x,x,
COCCN(C(=O)c1ccccc1)c1nc(-c2ccc(OC)cc2)cs1,i,x,x,x,
Cc1cccc(N2CCC(N3CCN(C4CCCCC4)C(CCO)C3)CC2)c1C (stereo not drawn),i,x,x,x,
CCOC(=O)N1CCC(NS(=O)(=O)c2ccc(NC(C)=O)c(Cl)c2)CC1,i,0.45,x,x,
O=C1NC(=O)/C(=C\c2ccc(OCc3ccccc3)cc2)S1,i,8*,i,i,CHO-K1 ctr=-9;KCNQ1 sel pot=-32;KCNQ2 pot confirm=-13;Kir21 spec=-36
Cc1ccc(C(CCN)c2ccco2)cc1 (stereo not drawn),i,x,x,x,
SMILES,KCNQ2 block,KCNQ2 pot,Kir21 conf inh,HEK293 ctr,others
CC(C(=O)N(C)C1CCCCC1)N1CCC(C(N)=O)CC1 (stereo not drawn),i,x,x,x,
O=C(N/C=C/c1ccccc1)c1ccccc1,i,x,x,x,
CCOc1cccc(/C=N/Nc2nc(N3CCCC3)nc(N3CCCC3)n2)c1O,i,1.3,x,x,
Cc1ccc(NC(=S)N2CCC(NC(=O)c3ccc(F)cc3)CC2)cc1C,i,x,x,x,
CN(c1ccc(O)cc1)S(=O)(=O)c1ccc2ccccc2c1,i,0.65,50%*,i,
CCCCCCCCCC[n+]1cccc2c3ccccc3ccc21,i,x,7.5%*,i,
COc1ccccc1C(=O)NC(CCSC)C(=O)OC(C)C(N)=O (stereo not drawn),i,1.4,x,x,
O=C1c2ccccc2NC(c2ccc(Br)s2)N1O (stereo not drawn),i,7.8*,i,288%*,CHO-K1 ctr=1.4*;KCNQ1 sel pot=27*;KCNQ2 pot confirm=22*;Kir21 spec=-38;KCNQ2 W236L pot=i
CCc1ccc(S(=O)(=O)NCc2csc(-c3ccccc3)n2)s1,i,x,49%*,i,
COc1cc(/C=C/c2ccc3cccc(O)c3n2)ccc1O,i,17*,i,142%*,CHO-K1 ctr=7.5*;KCNQ1 sel pot=35*;KCNQ2 pot confirm=12*;Kir21 spec=-37;KCNQ2 W236L pot=i
Cc1ccc(NC(=O)CC(O)(C(F)(F)F)C(F)(F)F)cc1,i,9.7*,i,i,CHO-K1 ctr=-6;KCNQ1 sel pot=-13;KCNQ2 pot confirm=36*;Kir21 spec=-23;KCNQ2 W236L pot=3.0%*
Cc1[nH]nc(SCC(=O)NC2CCCCC2)c1[N+](=O)[O-],i,1.6,x,x,
CCOC(=O)COc1nc(-c2ccccc2)cc(-c2ccco2)c1C#N,i,2.4,x,x,
COc1ccc(CNCC(O)(c2ccccc2)c2ccccc2)cc1,i,x,56%*,i,
O=C(CSc1ccccc1)N(c1ccc(Br)cc1)c1nccs1,i,x,x,x,
CN(CC(=O)Nc1ccccc1Cl)C(=O)COC(=O)C1=COCCO1,i,x,x,x,
O=C(NC1CCN(Cc2ccccc2)CC1)c1ccc(Cl)cc1Cl,i,x,76%*,i,
O=C(Cn1c2c(c(-c3ccccc3)cc1=O)CCCC2)N1CCCCCC1,i,8.4*,i,i,CHO-K1 ctr=34*;KCNQ1 sel pot=19*;KCNQ2 pot confirm=12*;Kir21 spec=-32;KCNQ2 W236L pot=i
O=C(NCCC(=O)N1CCCCCCC1)c1ccc(Cl)cc1,i,x,x,x,
Cc1nc(-c2nnc(SCC(=O)Nc3ccc(C(F)(F)F)cc3)n2C)cs1,i,x,x,x,
CCn1c(C(=O)O)c(CC(=O)N(C)c2ccc(OC)cc2OC)c2ccccc21,i,x,x,x,
